This passage reports growth results from PubChem BioAssay (NCI).

Structures are written as SMILES. Compounds without any hit were thinned out: in the full panel of roughly 83,000, 20% have a hit.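 96-well plates, one dose, 48 hours. Percent growth reported; active if below 10.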 Calls of active or inactive are those of the source.

This assay concerns M14 melanoma. The assay can be described thus: NCI-60 one-dose screen, 48 h (100 = growth as untreated, 0 = no growth, -100 = all killed). The conditions noted are these: 10 µM unless noted.
As for `COc1ccc(-c2nnc(SCC(=O)Nc3ccc(C(=O)/C=C/c4cc(OC)c(OC)c(OC)c4)cc3)n2-c2ccccc2)cc1OC`, the growth is 1.87% [100 µM] (active).

For the molecule `COc1ccc2cn3c4ccc(O)cc4[nH]c(=O)c3c2c1`, the growth is -2.73% (active).

`COc1ccc(/C=N/c2cc(C(C)(C)C)nn2-c2ccccc2)cc1`: the growth was 115% (inactive).

`CCCCCCCCCCC1OC(C)CC(C)O1` (stereo not given): the growth was 101% (inactive).

As for `S=C(N/N=C/c1cc(Cl)cc(Cl)c1)NC12CC3CC(CC(C3)C1)C2`, the growth was 89% (inactive).

As to `CCOC1=C(Cl)C(=O)C(OCC)=C(Cl)C1=O`, the growth was 110% (inactive).

As for `COC(=O)/C=C1/CCCCC1(C)C(=O)OC` (stereo not given), the growth is 101% (inactive).

In the case of `CCCCCCCCCCC(C[N+](C)(C)C/C=C/c1ccccc1)C(O)c1ccccc1` (stereo not given), the growth is 6.02% (active).

Regarding `C=CC1CN2CCC1CC2C(O)c1ccnc2ccc(OC)cc12` (stereo not given), the growth is 98.9% (inactive).

As for `CC(=O)c1ccc2c(c1)c1ccccc1n2C`, the growth is 106% (inactive).

As for `CC(=O)Nc1nc(C)c(C(=O)NNS(=O)(=O)c2ccccc2)s1`, the growth is 97.6% (inactive).

Take `Cc1cc2cn3c4ccc(O)cc4nc(N)c3c2cc1C`: the growth was 4.96% (active).

As for `COc1cc(-c2nn(-c3ccc(NC(=O)Nc4ccc(Cl)c(Cl)c4)cc3)cc2-c2ccncc2)ccc1Cl`, the growth was 24.5% (inactive).

With `CCOC(=O)c1sc(NS(=O)(=O)c2ccccc2)nc1C`, the growth is 107% (inactive).

For `Clc1ccc(I)c2ccccc12`, the growth is 101% (inactive).

On to `N#Cc1c2cccnc2c2nnc3cc(Cl)c(Cl)cc3n12`, for which the growth is 78.1% (inactive).

Turning to `COc1ccc(C(=O)NCCNc2nccc(-c3c(-c4ccc(F)cc4)nc4sccn34)n2)cc1`, the growth is 55.6% (inactive).

With `CC(O)CN(CC(C)O)N(CC(C)O)CC(C)O` (stereo not given), the growth is 100% (inactive).

For the molecule `O=C(Nc1ccc(-n2cc(-c3ccncc3)c(-c3ccc(Cl)c(O)c3)n2)cc1)c1cc(C(F)(F)F)cc(C(F)(F)F)c1`, the growth was 45.1% (inactive).

Turning to `COc1cc(-c2nn(-c3ccc(NC(=O)c4cc(Cl)cc(Cl)c4)cc3)cc2-c2ccncc2)ccc1Cl`, the growth was 62.9% (inactive).

Regarding `CCCCCCC(C)N(CC(C)(C)O)C(=O)c1ccc([N+](=O)[O-])cc1` (stereo not given), the growth is 93.4% (inactive).

As for `COc1cc(-c2nn(-c3ccc(NC(=O)c4ccc(Cl)c(Cl)c4)cc3)cc2-c2ccncc2)ccc1Cl`, the growth is 62.3% (inactive).

Turning to `COC(=O)[C@@H]1[C@H](O)[C@H](C)[C@H](O)[C@H](C)/C=C\C=C(C)C(=O)Nc2c(C)c(OC(C)=O)c3c(c2O)C(=O)C(C)=C2OCOC(=C23)C(C)=C[C@@](C)(O)[C@H](O)[C@@H](C)[C@H]1OC(C)=O`, the growth is 107% (inactive).

Regarding `C/C(=C\c1ccc2ccccc2c1)[N+](=O)[O-]`, the growth is 22.4% (inactive).

For the molecule `Cc1cc2cn3c4ccc(O)cc4[nH]c(=O)c3c2cc1C`, the growth was -19.4% (active).

For the molecule `COc1ccc(C(=O)N2N=C(c3ccc(Br)cc3)CC2c2cn(-c3ccccc3)nc2-c2ccccc2)cc1` (stereo not given), the growth was 39.1% (inactive).

Take `O=CN/N=C/c1ccc(Cl)c([N+](=O)[O-])c1`: the growth is 29% (inactive).

As to `O=C1CCNC1`, the growth was 105% (inactive).

Regarding `O=c1[nH]c2cc(O)ccc2n2cc3c(F)cccc3c12`, the growth is 25.2% (inactive).

On to `O=C(CCC(=O)N(CCO)CCO)N(CCO)CCO`, for which the growth is 99.5% (inactive).

For `O=C(CCl)NC1c2ccccc2Oc2ccccc21`, the growth was 77.8% (inactive).

For the molecule `CC(=O)N1CCN(CCNC(=O)n2cc(-c3ccncc3)c(-c3cc(O)cc(Cl)c3)n2)CC1`, the growth was 5.16% (active).

Consider `CC(C)OCC1CO1` (stereo not given), for which the growth was 102% (inactive).

As for `Oc1ccc(Br)cc1/C=N/NC(=S)NC12CC3CC(CC(C3)C1)C2`, the growth is 20.6% (inactive).

For `CC(=O)N1CCN(CCNC(=O)n2cc(-c3ccncc3)c(-c3ccc(O)c(Cl)c3)n2)CC1`, the growth was 70.2% (inactive).

`CCOC(=O)/C(C#N)=C(/CC)OCC`: the growth was 95.5% (inactive).

Turning to `O=C1Nc2c(c(=O)n(-c3ccccc3)c3ccccc23)C(c2ccc(Cl)cc2)N1` (stereo not given), the growth is 95.2% (inactive).

Take `N=C(c1ccccc1)N(Cc1ccccc1)Cc1ccccc1`: the growth is 78% (inactive).

As to `COc1cccc(NC(=O)NCCNc2nccc(-c3c(-c4ccc(F)cc4)nc4sccn34)n2)c1`, the growth is 92.6% (inactive).

Turning to `Cc1ccc(NC(=O)CCl)cc1Cl`, the growth is 104% (inactive).
